Source: PubChem BioAssay

These molecules were tested on Inhibin beta A chain (activin A) (assay: INHBA (activin A) binders on microarrays, primary screen, biochemical, small-molecule microarray, 635 nm fluorescence scan (AID 1107;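 note: mouse activin A protein probed at 4.33 µg/mL on printed slides; score merges bound-protein fluorescence near 667 nm with spot signal-to-noise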)). Conditions: small-molecule microarray binding, higher = more signal.

Row | SMILES | composite z-score
1 | Cc1ccccc1C(O)C1C=CC2C(=O)N(c3ccccc3)C(=O)C2N1Nc1ccc(C(C)C)cc1 (stereo not given) | 0.625
2 | CCS[C@H]1[C@@H](C(=O)O)[C@H](c2ccc(C)cc2)N(S(=O)(=O)c2ccc(C)cc2)[C@@H]1CC | 0.626
3 | COc1cc(NN2C(C(O)c3ccco3)C=CC3C(=O)N(c4ccccc4)C(=O)C32)cc(OC)c1OC (stereo not given) | 0.914
4 | CNS(=O)(=O)c1ccc(C)cc1 | -1.89
5 | O=C1N(Cc2ccccc2)c2ccccc2[C@@H]2OC(c3ccc(OCCCO)cc3)=N[C@]12CCS(=O)(=O)c1ccccc1 | 1.07
6 | COc1cc2c(cc1O)C(C1CC1)N(Cc1sc3ccccc3c1Cl)CC2 (stereo not given) | 1.48
7 | Oc1ccc2cc[n+](Cc3sc4ccccc4c3Cl)cc2c1 | 1.28
8 | CC(C)N1C(=O)C[C@@](C(=O)NCC(F)(F)F)(c2ccc([N+](=O)[O-])cc2)[C@H]1c1ccc(CO)cc1 | 0.5
9 | COCCCNC(=O)[C@@]1(C)c2ccccc2C(=O)N(C(C)C)[C@H]1c1ccc(CO)cc1 | 0.531
10 | COCCOC(=O)N1C(=O)[C@@]2(c3cc(C#CCC(C(=O)OC)C(=O)OC)ccc31)[C@H](c1ccccc1OCCO)N1[C@H](c3ccccc3)[C@H](c3ccccc3)OC(=O)[C@H]1[C@@H]2C(=O)N1CCN(c2ncccn2)CC1 | 1.14
11 | CCOC(=O)[C@H]1C/C=C/C[C@H](C(=O)OCC)C(=O)O[C@H]2[C@@H](OC)O[C@H](CO)[C@@H](OC(=O)c3c(OC)cccc3OC)[C@@H]2OC1=O | 0.837
12 | C=C(COC)/C(=C/C[C@@H](OC(=O)c1ccncc1)c1ccc(CO)o1)c1cc(C(=O)OC)ccc1OC | 1.03
13 | CC(C)N1C(=O)c2ccccc2[C@](C)(C(=O)NCCN2CCOCC2)[C@@H]1c1ccc(CO)cc1 | 0.503
14 | COCCCNC(=O)[C@@H]1c2ccccc2C(=O)N(Cc2ccccc2Cl)[C@H]1c1ccc(CO)cc1 | 0.975
15 | CC(C)NC(=O)[C@@]1(c2ccc([N+](=O)[O-])cc2)CC(=O)N(C2CCCCC2)[C@@H]1c1ccc(CO)cc1I | -0.524
16 | C=C(CCCC)/C(=C/C[C@H](OC(C)=O)c1ccccc1OCCO)c1cc(C(=O)OC)ccc1OC | 1.12
17 | COCCOC(=O)N1C(=O)[C@@]2(c3cc(C#Cc4ccc(OC)cc4)ccc31)[C@H](c1ccc(O)cc1)N1[C@H](c3ccccc3)[C@H](c3ccccc3)OC(=O)[C@H]1[C@@H]2C(=O)N1CCc2cc(OC)c(OC)cc2C1 | -0.0186
18 | O=C1C2C=CC(C(O)Cc3ccccc3)N(n3cnnc3)C2C(=O)N1Cc1ccccc1 (stereo not given) | 0.825

Row | SMILES | composite z-score
19 | C=CC[C@]1(C(=O)NCc2ccccc2)N=C(c2ccc(OCCCO)cc2)O[C@H]1c1ccccc1N=[N+]=[N-] | 1.29
20 | CCOC(=O)C[C@H]1[C@H](OC(=O)c2ccc(C(=O)c3ccccc3)cc2)[C@@H](NC(=O)c2ccc3ccccc3n2)c2cc(OCCCO)ccc2N1C(=O)c1ccccc1 | -0.177
21 | CN(C)C(=O)[C@@]1(CCS(=O)(=O)c2ccccc2)COC(c2ccc(OCCCO)cc2)=N1 | 1.04
22 | COc1ccccc1CN1C(=O)c2ccccc2[C@@H](C(=O)NC2CC2)[C@@H]1c1ccc(CO)cc1 | 0.633
23 | COC(=O)[C@H](Cc1ccccc1)N[C@@H](/C=C/C1CC1)[C@H](O)Cc1ccccc1 | 0.437
24 | O=C1C2C=CC(C(O)c3cccc4ccccc34)N(Nc3ccccc3F)C2C(=O)N1c1ccccc1 (stereo not given) | 0.723
25 | O=C(CS)NCCCCCCNC(=O)[C@@H]1C[C@@H]2C(=O)N[C@@H](Cc3ccccc3)C(=O)N2[C@@H]1c1cccc(OCCO)c1 | 0.382
26 | NC(=O)NCC#Cc1ccc2c(c1)[C@]1(C(=O)N2)[C@H](C(N)=O)[C@H]2C(=O)O[C@H](c3ccccc3)[C@H](c3ccccc3)N2[C@@H]1c1ccc(O)cc1 | 0.778
27 | CCCC[C@@H]1C[C@H]1[C@@H](NC(=O)c1cccs1)c1ccc(-c2ccccc2)cc1 | 1.3
28 | C=CCOC(=O)[C@H]1[C@@H]2C(=O)O[C@@H](c3ccccc3)[C@@H](c3ccccc3)N2[C@@H](c2ccc(OCCOC(=O)[C@@H]3C[C@@H]4C(=O)N[C@@H](CCCCNC(C)=O)C(=O)N4[C@@H]3c3ccc(O)cc3)cc2)[C@]12C(=O)Nc1ccccc12 | 0.152
29 | CCCCCCc1nc(-c2ccc(OC)nc2)cc2c1[Si](C(C)C)(C(C)C)O[C@H]2c1ccccc1 | 0.318
30 | CC(C)C(CO)N1C(=O)[C@@H]2C3C(=O)OCCC/C=C\[C@H]3OC23C=CCN(CCN2CCOCC2)C(=O)[C@@H]13 (stereo not given in full) | 0.88
31 | C=C(COC)/C(=C/C[C@@H](OC(C)=O)c1ccc(OCCO)cc1)c1cnc2ccccc2c1 | 1.7
32 | CN(C)CCCCCCNC(=O)[C@@H]1C[C@@H]2C(=O)N[C@@H](Cc3ccccc3)C(=O)N2[C@@H]1c1ccc(O)cc1 | 1.41
33 | Cc1nc2cc(Br)ccc2c(=O)o1 | 0.435
34 | COCCOC(=O)N1C(=O)[C@@]2(c3ccccc31)[C@H](c1ccc(O)cc1)N1[C@H](c3ccccc3)[C@H](c3ccccc3)OC(=O)[C@H]1[C@@H]2C(=O)Nc1nc2ccccc2s1 | 0.0446
35 | COCC(=C=CC[C@@H](O)c1cccc(OCCO)c1)C[C@@H](O)c1ccccn1 | 0.565
